The values below come from PubChem BioAssay AID931 (National Center for Advancing Translational Sciences (NCATS), 2007).

Records with an inconclusive call do not appear. Active and inactive are the calls of the source. The call rests on the fitted dose curve; in most records, active means well fitted cell-killing curve with a large enough effect; inconclusive means small, poorly fitted or top-dose-only effect; inactive means flat fitted curve, though single readings scatter.

The assay in a line: Confirmation and Secondary Assay for Modulators of Hemoglobin Beta Chain Splicing at IVS2 654 locus: Cytotoxicity. To be noted: HBB IVS2-654 splicing reporter cells; series mostly up to 46.1 µM; activity change, negative = cytotoxicity: at the top concentration. An excerpt: NIH Chemical Genomics Center [NCGC]
NIH Molecular Libraries Screening Centers Network [MLSCN]
PI Name: Dr. Ryszard Kole
Modulation of Alternative Splicing as Therapy
Abnormal splicing is associated with a number of diseases, including cancer and genetic diseases such as cystic fibrosis, muscular dystrophy and beta-thalassemia. Alteration of disease associated splicing patterns provides a promising target for treatment. […] Mutations in the second intron of the b-globin gene at positions 654 or 705 are clinically relevant and cause mis-splicing which results in an out of frame gene product.
Examination of toxicity of select compounds in EGFP-654 HeLa Cells
HeLa cell lines were stably transfected with a construct in which the EGFP (enhanced green fluorescent protein) cDNA was interrupted by the second intron of the beta-globin gene (IVS2-654). The ISV2 intron contains mutations which cause mis-splicing of EGFP and premature termination of EGFP which results in a nonfluorescent protein product. […] Expression of the transgene was driven by the CMV promoter. Compounds, and related structures identified in the primary screen as potential splicing modulation were examined for their effects on cell toxicity in this follow up assay .
NCGC Assay Protocol Summary:
Toxicity Screening. Freshly thawed HeLa EGFP-654 cells were seeded in 5 ul of optimem media (Invitrogen) containing 2 % fetal calf serum (Hyclone) and 1x penicillin/streptomycin (Invitrogen) at a concentration of 500 cells per well in 1536-well plates. Cells were incubated overnight at 37C in 5% CO2. The next day, cells were treated with DMSO, 500 nM antisense ISV2 654 PNA control oligo, or library compound and allowed to grow at 37C in 5% CO2 for 2 days. Cells were treated with 5 ul/well of freshly prepared ATPlite (Perkin Elmer) and cells were allowed to lyse at room temperature for 5 minutes. Luminescence was captured on an Viewlux CCD imager (Perkin Elmer) using a 15 second integration time and cell death was measured by comparing compound treatments to DMSO treatment (no cell death).
Keywords: Thalassemia, beta-thalassemia, beta-globin, EGFP, ISV2 654, ISV2 705, SSO, PNA, antisense, splicing, ATPlite, toxicity, MLSMR, MLSCN, NIH Roadmap, qHTS, NCGC
As for `Nc1ncn([C@@H]2O[C@H](CO)[C@@H](O)[C@H]2O)c(=O)n1`, the Potency is 1260 nM (active).
`Nc1ncnc2c1nc(Br)n2C1OC(CO)C(O)C1O` (centres undefined): the “activity change, negative = cytotoxicity” value is -26.4% (inactive).
As for `S=C1NC=NC2N=CNC12` (centres undefined), the Potency was 199 nM (active).
On the same count and under the same terms, the result for `Cn1cnc([N+](=O)[O-])c1Sc1ncnc2nc[nH]c12` reads 316 nM (active).
As to `O=c1[nH]c(=O)n(C2CC(O)C(CO)O2)cc1F` (centres undefined), the “activity change, negative = cytotoxicity” value is -25% (inactive).
With `CSc1ncnc2c1ncn2C1OC(CO)C(O)C1O` (centres undefined), the Potency is 794 nM (active).
With `Nc1ncnc2c1nc(Cl)n2C1OC(CO)C(O)C1O` (centres undefined), the “activity change, negative = cytotoxicity” value was 6.51% (inactive).
On to `Nc1ccn([C@H]2CC[C@@H](CO)O2)c(=O)n1`, for which the “activity change, negative = cytotoxicity” value is 1.26% (inactive).
Consider `NC1=NC(S)C2N=CN=C2N1` (centres undefined), for which the Potency was 316 nM (active).
As for `OCC1OC(n2cnc3c(Cl)ncnc32)C(O)C1O` (centres undefined), the “activity change, negative = cytotoxicity” value was -9.7% (inactive).
Still for that read-out and setting: as for `N=c1ccn2c(n1)O[C@@H]1[C@@H](O)[C@H](CO)O[C@H]12`, the figure is -14% (inactive).
The same measure, in the same setting: the result for `Nc1nc(=O)n(C2OC(CO)C(O)C2O)cc1Cl` (centres undefined) reads -10.6% (inactive).
Consider `OCC1OC(n2cnc3c(=S)nc[nH]c32)C(O)C1O` (centres undefined), for which the Potency is 3160 nM (active).
On to `Nc1nc(Cl)nc2c1ncn2[C@H]1C[C@H](O)[C@@H](CO)O1`, for which the “activity change, negative = cytotoxicity” value is -14.5% (inactive).
